The results in this text go back to PubChem BioAssay AID588397 (National Center for Advancing Translational Sciences (NCATS), 2011).

Among all 1,300 compounds or so, about 1,000 (77%) were called active. Roughly 7% stayed inconclusive and do not appear here. The set was probably picked from earlier hits. This is one part of the list. A number with no mark means an inactive call. Calls come from the whole dose curve; as a rule, active = well fitted inhibition curve with a large enough effect; inconclusive = small, poorly fitted or top-dose-only effect; inactive = no such curve, though single readings can be large or run the other way.
% is set by controls: 0 for no effect and ±100 for the full control effect; potency is the fitted concentration of half-maximal effect.

A short description of this experiment: qHTS of small molecules that selectively kill Giardia lamblia: Hit Validation.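 Note: viability measured as ATP content by luminescence so killing lowers signal; nearly all actives have a fitted effect of over 65% in size.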 Particulars: Giardia lamblia trophozoite viability, dose-response; series mostly up to 38.3 µM; activity change, negative = killing: at the top concentration. The essentials:
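Giardia trophozoites, 100 cells per well, were exposed to compounds for 48 hrs at 37 deg C under anaerobic conditions; viability was then read as ATP content by bioluminescence after 15-30 min at room temperature.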
(In general: qHTS replaces the single test concentration by a dilution series.)
For `O=C(/C=C/c1ccc([N+](=O)[O-])s1)N1CCN(c2ccccc2)CC1`, the Potency is 1450 nM (active). Still for that read-out and setting: as for `O=C(/C=C/c1ccc([N+](=O)[O-])s1)N1CCCCC1`, the figure is 1450 nM (active).

On to `O=C(/C=C/c1ccc([N+](=O)[O-])s1)N1CCCC1`, for which the Potency was 1830 nM (active). The same measure, in the same setting: for `CC1CC(C)CN(C(=O)/C=C/c2ccc([N+](=O)[O-])s2)C1` (centres undefined) the value was 4600 nM (active); for `COC(=O)c1ccc(Nc2ccc3nonc3c2[N+](=O)[O-])cc1`, 2050 nM (active).

Consider `O=[N+]([O-])c1c(Nc2ccc(Br)cc2)ccc2nonc12`, for which the Potency was 2900 nM (active). For the compound `O=C(Cc1cccs1)N/N=C\c1ccc([N+](=O)[O-])s1`, the Potency was 2900 nM (active). For the compound `C=CCOC(=O)C1=C(C)NC(=O)NC1c1ccc(O)cc1` (centres undefined), the “activity change, negative = killing” value was -3.51%. Take `COc1ccc(-c2nc3ccccc3n2OCC(=O)O)cc1`: the Potency is 5790 nM (active). On the same count and under the same terms, for `CC(NC(=O)Cn1cc(Br)c([N+](=O)[O-])n1)c1ccccc1` (centres undefined) the value was 516 nM (active). `Cc1ccc2nc(N/N=C\c3ccc([N+](=O)[O-])o3)nc(-c3ccccc3)c2c1`: the Potency was 460 nM (active). For `COC(=O)c1ccc2cc(OC)cc([N+](=O)[O-])c2n1`, the Potency was 5790 nM (active). The same measure, in the same setting: for `COCc1nnc(NC(=O)c2ccc(Cl)cc2[N+](=O)[O-])s1` the value was 2590 nM (active); for `O=C(C1=C(c2ccccc2)C(=O)c2ccccc2C1=O)c1ccccc1`, 11600 nM (active); for `O=[N+]([O-])c1cc(C(F)(F)F)ccc1Oc1cccnc1[N+](=O)[O-]`, 4100 nM (active). Still for that read-out and setting: as for `Cc1csc(NC(=O)c2cn3ccccc3n2)n1`, the figure is 1630 nM (active). In the case of `COc1ccc(OC)c(NC(=O)N2CCc3ccccc3C2)c1`, the “activity change, negative = killing” value was -4.77%. Regarding `O=[N+]([O-])c1ccccc1S(=O)(=O)Oc1ccc(/C=N/n2cnnc2)cc1`, the Potency is 516 nM (active). Same read-out and setting: as for `Cc1cc2ccccn2c1C(=O)c1ccc([N+](=O)[O-])cc1[N+](=O)[O-]`, the figure is 4600 nM (active); as for `Cn1ccsc1=NC(=O)c1ccc([N+](=O)[O-])o1`, 206 nM (active); as for `Cc1[nH]n(C2=NCCS2)c(=O)c1N=Nc1cccc(C(F)(F)F)c1`, 6500 nM (active). Same read-out and setting: for `CCOC(=O)C1CCN(c2ccc([N+](=O)[O-])c(C(C)=O)c2)CC1` the value was 2310 nM (active).

As for `CC1CCN(c2ccc(-c3ccc(NC(=O)C(F)(F)F)cc3)nn2)CC1`, the Potency is 1830 nM (active).

With `COc1ccc(CNC(=O)COc2cccnc2[N+](=O)[O-])cc1OC`, the Potency was 11600 nM (active). Turning to `O=C(NCCc1ccccc1)c1ccc(CS(=O)(=O)c2ccc(Cl)cc2)o1`, the “activity change, negative = killing” value was -35.5%. Take `COc1ccc(CNC(=O)COc2cccnc2[N+](=O)[O-])cc1`: the Potency was 6500 nM (active). `O=C(CN1CCN(c2ccccc2)CC1)Nc1scc2c1c(=O)oc1ccccc12`: the “activity change, negative = killing” value was -5.04%. In the case of `CN(C)c1cc(NC(=O)CNC(C)(C)CC(C)(C)C)c2ccccc2n1`, the Potency was 1030 nM (active). Consider `O=[N+]([O-])c1ccccc1S(=O)(=O)Oc1ccccc1/C=N/n1cnnc1`, for which the Potency is 2050 nM (active). In the case of `CCN(C(=O)COC(=O)c1cc(S(=O)(=O)N2CCc3ccccc32)ccc1OC)C1CCS(=O)(=O)C1` (centres undefined), the “activity change, negative = killing” value was 36.6%. Same read-out and setting: as for `CC(=O)Nc1ccc(S(=O)(=O)N(CCc2ccccc2)CC(=O)N/N=C/c2ccc(C(=O)O)cc2)cc1`, the figure is -25.4%. Consider `O=C(Cc1ccccc1)N/N=C/c1ccc([N+](=O)[O-])s1`, for which the Potency is 1830 nM (active). Still for that read-out and setting: for `NCCCn1c(C(=O)c2cc(Cl)c(N)c(Cl)c2)c2ccccc2[n+]1[O-]` the value was 1300 nM (active); for `NC(=O)CCCn1c(C(=O)c2cc(Cl)c(N)c(Cl)c2)c2ccc([N+](=O)[O-])cc2[n+]1[O-]`, 5160 nM (active); for `NCCCn1c(C(=O)c2cc(Cl)c(N)c(Cl)c2)c2ccc([N+](=O)[O-])cc2[n+]1[O-]`, 1630 nM (active). On to `Cc1ccc(SCCNC(=O)c2ccccc2F)cc1`, for which the “activity change, negative = killing” value was -19.2%. As for `O=[N+]([O-])c1ccc(-c2nc(C(Cl)Cl)c3ccccc3n2)cc1`, the Potency is 1300 nM (active). As to `CC(C)(C)NC(=O)CCN(/N=C/c1ccc([N+](=O)[O-])o1)C1=NS(=O)(=O)c2ccccc21`, the Potency was 1160 nM (active). As to `O=C(COc1cccnc1[N+](=O)[O-])NCc1cccs1`, the Potency is 8180 nM (active). The same measure, in the same setting: for `O=C(COc1cccnc1[N+](=O)[O-])Nc1ccc(F)cc1` the value was 5790 nM (active); for `CC1CCCCC1NC(=O)COc1cccnc1[N+](=O)[O-]` (centres undefined), 2310 nM (active). As for `O=[N+]([O-])c1ccc(/C=N/Nc2nc(-c3ccccc3)c3cc(Br)ccc3n2)o1`, the Potency is 918 nM (active). Regarding `O=C(COc1cccnc1[N+](=O)[O-])NCc1ccco1`, the Potency was 6500 nM (active). Take `CC[C@]1(C(=O)OC)[C@H]2C(=O)N(C)C(=O)[C@H]2[C@H]2CN(C)C(=NC)N21`: the “activity change, negative = killing” value was -4.23%. In the case of `CCCCc1cc(=O)oc2c(C)c(OCC(=O)NCc3ccccn3)ccc12`, the “activity change, negative = killing” value is -36.2%. Still for that read-out and setting: as for `CC1CCCCC1NC(=O)NC(=O)COC(=O)c1cncc(Br)c1` (centres undefined), the figure is 11.2%.

For the compound `COc1ccc(C(C)=O)cc1COc1cccnc1[N+](=O)[O-]`, the Potency was 6500 nM (active). Take `Cc1cc(N/N=C/c2ccc([N+](=O)[O-])o2)nc2ccccc12`: the Potency was 1830 nM (active). Same read-out and setting: for `O=C(Nc1ccc(N2CCN(C(=O)c3ccc(Cl)cc3)CC2)cc1)c1ccc([N+](=O)[O-])o1` the value was 579 nM (active). Still for that read-out and setting: for `Cc1ccccc1C(=O)N1CCN(c2ccc(NC(=O)c3ccc([N+](=O)[O-])o3)cc2)CC1` the value was 818 nM (active); for `O=C(Nc1ccc(N2CCN(C(=O)c3ccccc3)CC2)cc1)c1ccc([N+](=O)[O-])o1`, 818 nM (active); for `COCCNc1cc(NCCOC)c([N+](=O)[O-])cc1[N+](=O)[O-]`, 1450 nM (active). As for `CC(=O)c1cc(N2CCOCC2)ccc1[N+](=O)[O-]`, the Potency was 1830 nM (active). In the case of `O=C(COc1cccnc1[N+](=O)[O-])NCCc1ccc(Cl)cc1`, the Potency was 3650 nM (active). As to `O=C(COc1cccnc1[N+](=O)[O-])NCc1ccc(F)cc1`, the Potency was 5160 nM (active). The same measure, in the same setting: as for `O=C(COc1cccnc1[N+](=O)[O-])Nc1ccc2c(c1)CCC2`, the figure is 16300 nM (active). On the same count and under the same terms, as for `COc1cccc(NC(=O)COc2cccnc2[N+](=O)[O-])c1`, the figure is 4600 nM (active); as for `CCN(CC(=O)NCc1cccs1)C(=O)c1ccc([N+](=O)[O-])o1`, 410 nM (active). As for `NNC(=O)c1cccc(Cn2cc(Br)c([N+](=O)[O-])n2)c1`, the Potency is 1160 nM (active).
